# Screening data as filed in PubChem.
# Compounds with a hit are over-represented: about 3.1% of the library has one in this group of screens.
# PP5 primary: blocks human protein phosphatase 5 activity. P53041. purified PP5c, OMFP substrate fluorescence. inhibition, % at 6.7 µM. actives 0.18% (n = 320,000). AID 1987;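 active = inhibition above the campaign's mean inhibition across all tested compounds plus 3 SD, cut at about 9.5% in these data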;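 also: 0% = DMSO only and 100% = 100 µM cantharidin control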
# Beta apoptosis: beta cell apoptosis inhibition; INS-1E cytokine-induced death, ATP luminescence, 48 h; percent of positive-control rescue, neutral wells zero; protection from apoptosis, % (test concentration not listed); actives 0.8% (n = 300,000); AID 435005;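 active = Every replicate reaches about 75%, or at least half do and their mean reaches it too, limit read from the data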;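 also: 0% = cytokine-treated negative control wells and 100% = positive control rescue; higher means more ATP so stronger rescue from cytokine killing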
# PP1 counter: PP1-alpha (human) inhibition in PP5 counter-screen | purified PP1alpha, OMFP fluorescence | inhibition, % at 6.7 µM | actives 0.9% (n = 320,000) | P62136 | AID 2235;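 active = inhibition above the mean inhibition of all tested compounds plus 3 SD, computed separately for each screening campaign, cut at about 15% in these data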
# Target sequence (P62136 whole entry, looked up): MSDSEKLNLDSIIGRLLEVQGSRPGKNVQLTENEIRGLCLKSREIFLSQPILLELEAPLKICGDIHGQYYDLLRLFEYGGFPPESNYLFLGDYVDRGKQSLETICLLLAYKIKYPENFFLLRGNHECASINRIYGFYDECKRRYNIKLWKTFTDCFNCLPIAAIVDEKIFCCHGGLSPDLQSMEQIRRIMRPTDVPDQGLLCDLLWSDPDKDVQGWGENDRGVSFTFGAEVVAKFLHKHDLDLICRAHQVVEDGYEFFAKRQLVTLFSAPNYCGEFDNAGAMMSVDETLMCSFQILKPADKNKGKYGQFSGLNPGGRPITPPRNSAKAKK
# SKKanGAS inh: blocks kanamycin growth of S. pyogenes SKKanGAS strain. BacTiter-Glo, 6 h. inhibition, % at 7.5 µM. actives 1.3% (n = 300,000);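 active = mean replicate score, as percent of positive control median, at least 50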;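 also: strain carries kanamycin resistance gene driven by streptokinase promoter and grows in 40 µg/ml kanamycin; loss of luminescence reflects streptokinase promoter inhibition or plain growth inhibition; 0% = median of DMSO wells and 100% = positive control at its reference dose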
# CSC inhib: blocks cancer stem cells. inhibition, % at 7.5 µM. actives 1.1% (n = 300,000). cancer stem cell-like cells viability, luminescence; in the data active = inhibition above about 75%; tested in HMLE shEcad cells
# The depositor's hits bear a star; ? = inconclusive; · = not tested or not shown.
SMILES,PP5 primary,Beta apoptosis,PP1 counter,SKKanGAS inh,CSC inhib
CC1C(=O)N2CCCc3cc(NC(=O)CC(C)(C)C)cc1c32 (stereo not given),0,-2,-6,-3,-3
Cc1cccc(C)c1NC(=O)CN(C)C(=O)[C@H](C)NC(=O)c1ccco1,-1,2,1,·,-9
Cn1c(SCC(=O)c2ccccc2)nnc1-c1ccncc1,-1,2,-1,16,·
COc1ccc(CCNS(=O)(=O)CCNC(=O)c2ccc3c(c2)OCO3)cc1,-3,·,-2,-15,-14
COc1ccc(-c2oc3c4c(cc(OC)c3c(=O)c2CC=C(C)C)OC(C)(C)C=C4)c(OC)c1,2,9,10,40,101*
CNc1cc(CSC)nc(SCc2ccc(Cl)cc2Cl)n1,4,-5,8,20,27
Cn1nc(-c2ccccc2)c(CSc2ccccc2)c1Cl,-2,-9,0,62*,48
CC(C)C1=CC(=Nc2ccc(S(N)(=O)=O)cc2)C=C(C(C)C)C1=O,·,-10,·,8,-19
CCc1ccc2c(c1)C(=O)C(=O)N2CC(=O)Nc1ccc(NC(=O)c2ccccn2)cc1,3,-3,16*,3,-22
O=C(Nc1nc(-c2ccccc2)c(-c2ccccc2)o1)c1ccc(F)cc1,-1,43,5,101*,9
Oc1ccc(N=Nc2ccc3c(c2)OCCO3)c2cccnc12,-1,·,14,88*,·
CCCCC(=O)O[C@H]1CC[C@H]2[C@@H]3CCc4cc(O)ccc4[C@H]3CC[C@]12C,5,-5,-2,89*,24
COc1ccc(Nc2ccc3c(c2)=NC2(CCCCC2)[N+]=3[O-])cc1,3,104*,3,7,52
COc1nc(-c2ccccc2)ccc1-c1noc(-c2ccccc2)n1,0,-3,0,6,-12
Cc1cccc(NC2=Nc3ccccc3N3C2=Nc2c(c(C)nn2-c2ccccc2)C3c2ccc(O)c(O)c2)c1 (stereo not given),0,14,2,99*,100*
Cc1oc(-c2ccc(F)cc2)cc1-c1nn2c(-c3ccoc3C)nnc2s1,3,-4,15*,12,-16
CC1S/C(=N\N=C\c2cccc([N+](=O)[O-])c2)N(C(C)(C)C)C1=O (stereo not given),-2,11,-5,-5,81*
O=[N+]([O-])c1cccc(/C=N/Nc2nc(C(Cl)(Cl)Cl)nc3ccccc23)c1,0,7,0,21,19
CCOc1ccc(NC(=O)CSc2nnc(C)n2Cc2ccccc2)cc1,-4,1,16*,2,7
CCn1c(SCC(=O)Nc2nc3ccccc3s2)nc2c(c1=O)SC(C)C2 (stereo not given),4,3,3,0,12
O=c1c2cc(Br)ccc2nc(-c2ccc(Cl)cc2)n1O,-1,5,0,89*,24
Cn1c(=O)c(=O)n(C)c2cc(S(=O)(=O)N3CCCC3C(=O)Nc3ccccc3F)ccc21 (stereo not given),-1,-5,-4,-7,·
Cc1nn(C(C)C(=O)NC2C(=O)N3C(C(=O)O)=C(CSc4nnnn4C)CSC23)cc1Cl (stereo not given),-3,-2,-4,100*,-4
COc1ccc2ccc3c(c2c1)N=CC1(O3)N(C)c2ccccc2C1(C)C (stereo not given),2,-8,3,93*,17
CCc1ccc(NC(=O)C(C)Sc2nc(-c3ccco3)c(C#N)c(=O)[nH]2)cc1 (stereo not given),1,-5,12,12,50
SMILES,PP5 primary,Beta apoptosis,PP1 counter,SKKanGAS inh,CSC inhib
S=c1nc2ccccc2c2nc(-c3ccccc3)[nH]n12,0,35,2,?,-6
CN(C(=O)COc1ccc(Br)cc1Cl)C1CCCCC1,1,-5,0,-4,-7
Cc1cccc(/C=N/n2c(C3CCCCC3)n[nH]c2=S)c1,1,·,2,12,·
CCOc1cc(/C=N\NC(=O)c2ccc(NC(=O)C(C)(C)C)cc2)ccc1OC(=O)c1ccc(C)cc1,0,8,-2,20,2
COc1cccc(NC(=S)NN=C2CCCCCC2)c1,·,·,·,52*,·
O=C1C2CCCN2c2ccc(S(=O)(=O)N3CCOCC3)cc2N1Cc1ccccc1F (stereo not given),1,2,6,4,-14
